Structures are written as SMILES. Inconclusive results are not listed. Activity calls are given as the source filed them. Rule for the calls: active = hit-call score of the fitted dose curve at least 0.9, where 1 is the maximum; inconclusive = response in the unintended direction; inactive = score below 0.9.

Sequence of Cellular tumor antigen p53 (Homo sapiens) (P04637 whole entry, looked up): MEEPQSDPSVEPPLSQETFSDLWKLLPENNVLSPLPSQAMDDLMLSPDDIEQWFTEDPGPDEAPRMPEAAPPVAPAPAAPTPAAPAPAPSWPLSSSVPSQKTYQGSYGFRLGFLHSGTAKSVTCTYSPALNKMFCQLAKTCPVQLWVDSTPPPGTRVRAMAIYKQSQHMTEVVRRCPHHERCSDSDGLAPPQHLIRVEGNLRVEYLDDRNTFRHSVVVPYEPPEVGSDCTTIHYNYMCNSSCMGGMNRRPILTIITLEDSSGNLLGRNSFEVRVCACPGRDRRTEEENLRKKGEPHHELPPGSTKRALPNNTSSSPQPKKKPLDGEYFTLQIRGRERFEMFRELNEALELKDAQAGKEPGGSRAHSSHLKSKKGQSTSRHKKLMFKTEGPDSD

This experiment has as its target Cellular tumor antigen p53 (Homo sapiens) (UniProt P04637). The experiment is described as follows: TOX21_p53_BLA_p4_ratio: Tox21 HCT-116 p53 Agonism Beta-lactamase Assay, Ratio, Phase 4 (AID 2283601). The method, boiled down: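 Signal is the blue/green (460nm/530nm) ratio of cleaved versus uncleaved CCF4-AM substrate, read after 2 h substrate loading. Cells were HCT116 carrying the p53-responsive beta-lactamase reporter, dosed 16 h at 37C, 5% CO2; CellTiter-Glo measured in parallel.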
`c1ccc2c(CCC3CCNCC3)c[nH]c2c1`: the result was inactive.
For `Nc1ccc(S(=O)(=O)NC(=O)c2ccccc2)cc1` the value was “inactive”.
Then `Nc1ccccc1S(=O)(=O)O`, with “inactive”; and `Cc1cc(N)no1`, with “inactive”; and `C[C@@H](O)C(=O)O`, with “inactive”.
For `O=C1CCCc2ccccc21` the value was “inactive”; for `CCO/C([O-])=N/c1c[n+](N2CCOCC2)no1`, “inactive”.
`c1cnc2cc3c(cc2n1)[C@@H]1CNC[C@H]3C1`: the outcome was inactive.
For `Cc1ccc(CO)cc1` the value was “inactive”.
With `c1ccc2c(c1)Sc1ccccc1N2CCN1CCCC1`, the outcome was inactive.
For `CN[C@H]1CCc2cc(OC)c(OC)c(OC)c2-c2ccc(OC)c(=O)cc21` the value was “inactive”.
Then `O=C(O)CCS`, with “inactive”.
As for `COc1cc(C(=O)NCCCCCC(=O)O)cc(OC)c1OC`, the result was inactive.
On to `Cc1ccnc(NS(=O)(=O)c2ccc(N)cc2)n1`, for which the outcome was inactive.
For `C=CCCCCCCCC` the value was “inactive”.
For `CC(=NCc1ccccc1)c1ccccc1O`, the outcome was inactive.
For `Cc1ccc(C(=O)Nc2ccc(S(=O)(=O)O)c3cc(S(=O)(=O)O)cc(S(=O)(=O)O)c23)cc1NC(=O)c1cccc(NC(=O)Nc2cccc(C(=O)Nc3cc(C(=O)Nc4ccc(S(=O)(=O)O)c5cc(S(=O)(=O)O)cc(S(=O)(=O)O)c45)ccc3C)c2)c1` the value was “inactive”; for `CC(C)NCC(O)COc1ccc(CCOCC2CC2)cc1` (stereo not drawn), “inactive”.
For `CCOC(=O)/C=C/C(=O)OCC` the value was “inactive”; for `Cc1ccc(C)c(N)c1`, “inactive”.
Then `C#CC(O)CCCCC` (stereo not drawn), with “inactive”; and `O=S(=O)(O)CO`, with “inactive”; and `O=C(O)CNC(=O)c1ccc(CO)o1`, with “inactive”.
Turning to `O=C(NNCS(=O)(=O)O)c1ccncc1`, the outcome was inactive.
`CC(=O)OC(C)OC(C)=O`: the result was inactive.
For `CCC1NC(=O)c2cc(S(N)(=O)=O)c(Cl)cc2N1` (stereo not drawn) the value was “inactive”.
Then `CNCCC(Oc1ccccc1OC)c1ccccc1` (stereo not drawn), with “inactive”.
For `Cc1ccc2cccnc2c1` the value was “inactive”.

(Values after PubChem BioAssay (EPA / NIEHS).)
